Hits are enriched below; roughly 10% of the tested compounds scored in any of these assays.
BAZ2B block: BAZ2B (human) inhibition. Potency, µM (doses to about 114 µM), for inactives: at the highest dose activity change, negative = inhibition, most hits filed as inhibitors. AlphaScreen BAZ2B-H3K14Ac peptide displacement. 4.4% of 360,000 active. Q9UIF8; also: potency is read from the fitted curve at half-maximal effect; % is scaled to controls: 0 for no effect and ±100 for the full control effect; nearly all actives have a fitted effect of over 60% in size
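Inhibition is scored as reduced AlphaScreen emission. The BAZ2B/b-H3(5-23)K14Ac complex (50 nM each) in PBS pH 7.4, 0.01% Tween-20 meets compound (up to 110 uM) for 30 min at RT before bead addition.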
G9a inh-1: blocks human histone lysine methyltransferase G9a | Q96KQ7 | G9a H3K9 monomethylation, AlphaScreen, 2 h | Potency, µM (series often up to 102 µM), without a hit: at the highest dose activity, negative = inhibition, hits mostly inhibitors | 8.8% of 350,000 active | AID 504332; also: potency is read from the fitted curve at half-maximal effect; % is scaled to controls: 0 for no effect and ±100 for the full control effect; nearly all actives have a fitted effect of over 75% in size
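Step 1: enzyme (final 20 nM) with compound, 15 min RT. Step 2: substrate peptide 500 nM and SAM 20 uM, 2 h RT. Step 3: anti-H3K9me1 antibody and AlphaScreen beads, 10 min, then plate read.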
HP1b binding inh: HP1-beta chromodomain-methylated histone interaction inhibition | P83916 | AlphaScreen HP1-beta / biotin-H3K9me3 peptide binding | Potency, µM (series often up to 114 µM), for the others: top-dose activity change, negative = inhibition, actives largely listed as inhibitors | 0.56% of 390,000 active; also: potency is read from the fitted curve at half-maximal effect; nearly all actives have a fitted effect of over 70% in size
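AlphaScreen: HP1-beta (50 nM) preformed 30 min with biotin-H3(1-18)K9me3 peptide (50 nM) in PBS pH 7.4, 0.01% Tween-20. Compound added for 30 min at RT, then streptavidin donor/nickel chelate acceptor beads (10 ug/mL) for 30 min.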
GLS inhibitor: glutaminase GLS (human) inhibition. O94925. GLS enzymatic activity, qHTS titration. Potency, µM (top dose mostly 45.5 µM), for the others: at the highest dose activity change, negative = inhibition, usual class: inhibitors. 0.21% of 410,000 active; also: potency is read from the fitted curve at half-maximal effect; % is scaled to controls: 0 for no effect and ±100 for the full control effect
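Compounds were pin-transferred onto hKGA, after which L-glutamine (1 mM solution) and a detection mix of glutamate oxidase, HRP and Amplex Red were added. Initial and 30 min RT fluorescence reads were collected.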
JMJD2A Tudor: blocks the human JMJD2A Tudor domain. Potency, µM (doses to about 114 µM), for inactives: top-dose activity change, negative = inhibition, usual class: inhibitors. O75164. AlphaScreen JMJD2A-Tudor / H3K4me3 peptide binding. AID 504339. 4.4% of 390,000 active; also: potency is read from the fitted curve at half-maximal effect; % is scaled to controls: 0 for no effect and ±100 for the full control effect; nearly all actives have a fitted effect of over 50% in size
JMJD2E inh: confirmation of inhibitors of human JMJD2E demethylase; Potency, µM (top dose mostly 56.8 µM), without a hit: at the top dose activity change, negative = inhibition, hits mostly inhibitors; shares compounds with JMJD2A Tudor; 93% of 140 active; Recombinant JMJD2E, FDH-coupled NADH fluorescence (FDH is formaldehyde dehydrogenase)
FDH inh: blocks Pseudomonas putida formaldehyde dehydrogenase, flagging JMJD2E artifacts; shares compounds with JMJD2A Tudor; FDH enzyme assay, NADH fluorescence kinetic; Potency, µM (top dose mostly 56.7 µM), without a hit: at the highest dose activity, negative = inhibition, hits mostly inhibitors; 10% of 140 active; AID 2680
G9a inh-2: confirmation of human histone methyltransferase G9a inhibitors; Potency, µM, usual class: inhibitors; shares compounds with JMJD2A Tudor; 89% of 370 active; G9a H3K9 monomethylation, AlphaScreen, 2 h; also: potency is read from the fitted curve at half-maximal effect; nearly all actives have a fitted effect of over 65% in size
An asterisk follows results filed as active; ? = inconclusive; . = no result shown; [ ] = another dose, or the depositor's remark. Calls follow the shape of the dose curve; as a rule, active = well fitted curve in the direction sought with a large enough effect; inconclusive = small, poorly fitted or top-dose-only effect, or another doubt; inactive = no such curve, though single readings can be large; an effect the other way counts as inactive or inconclusive.

SMILES	BAZ2B block	G9a inh-1	HP1b binding inh	GLS inhibitor	JMJD2A Tudor	G9a inh-2	others
COc1ccccc1OCc1cc(-c2ccccc2)no1	152.3%	177.7%	210.6%	-0.8%	131.2%	.
COc1ccc(C(=O)Nc2ccc(N3CCCC3)cc2)cc1OC	?	2.51µM*	-1.1%	.	?	2.51*
O=C(CSc1nnc2ccccn12)NC(=O)c1cccc([N+](=O)[O-])c1	.	.	6.8%[57 µM]	-6.4%	-3.4%	.
COc1ccc(C(=O)Nc2ccc(N3CCCC3)cc2)cc1	-37.6%	1.58µM*	?	-6.1%	-4.1%[11.4 µM]	1.26*
COc1ccc(N2CCN(Cc3nc(N)nc(Nc4ccc(C)c(Cl)c4)n3)CC2)cc1	25.1µM*	1.58µM*	-48.4%	11.6%	35.5µM*	7.08*
O=C(O)CCC(=O)Nc1ccc(N2CCCCCC2)cc1	?	0.891µM*	7.0%	47.4%	-35.1%	0.71*
CC(C)(C)c1ccc2c(c1)C(c1ccc3c(c1)OCO3)CC(=O)O2 (centres undefined)	.	38.0%	57.8%	-4.7%	8.9%	.
CCn1c(SCC(=O)Nc2sc3c(c2C#N)CCCC3)nnc1-c1ccco1	4.7%	?	59.6%	2.6%	-11.6%	28.3*
O=C(Nc1ccc(N2CCN(C(=O)c3ccccc3)CC2)cc1)c1cc2ccccc2o1	3.3%	9.4%[59 µM]	22.5%	-7.0%	5.3%	.
N#Cc1ccccc1NCc1ccccc1	43.1%	55.1%	104.1%	8.7%	30.4%	.
COc1cc(OC)c2c(-c3ccccc3)cc(=O)oc2c1C(CCN1CCCCC1)c1ccc2c(c1)OCO2 (centres undefined)	?	1.1%[12.7 µM]	-19.8%	0.6%	?	.
COc1cccc(NC(=O)CNC(=O)c2cccs2)c1	0.0%	24.6%[59 µM]	38.0%	6.0%	-6.7%	.
O=c1c(-c2ccc(F)cc2)nc2cnc(Oc3ccccc3)nc2n1C1CC1	.	1.4%[0.501 µM]	.	.	.	.
COc1cccc(NC(=O)Cc2nnc(SCC(=O)c3ccccc3)n2C)c1	10.7%	0.355µM*	24.2%	-1.1%	-11.8%	0.71*
Cc1ccc(-n2nc3c(=O)n(C(C)C(=O)O)nc(C)c3c2C)cc1 (centres undefined)	-1.5%	8.9%[59 µM]	28.6%	-11.3%	-6.4%	.
COc1cc(CNc2ccc(N3CCCC3)cc2)ccc1OCc1ccccc1	12.6µM*	?	?	23.9%	35.5µM*	2.52*
Oc1ccccc1Nc1ncnc2c1oc1ccccc12	-33.2%	?	26.0%	-5.4%	-9.4%	.
C#CCOCCOCCOCCNc1nc(N2CCN(C(=O)[C@H]([C@@H](C)CC)n3cc(CCCCN)nn3)CC2)nc(N2CCN(C(=O)[C@H](C)n3cc(CCCN=C(N)N)nn3)CC2)n1	-19.3%	8.9%[2.33 µM]	19.1%	-4.8%	-22.2%	.
COc1ccc(NC(=O)CC2Sc3ncnn3C2=O)cc1 (centres undefined)	4.4%	1.41µM*	1.5%	4.1%	?	0.632*	JMJD2E inh=3.16µM*;FDH inh=0.282µM*
CCOC(=O)c1ccc(NC(=O)CC2Sc3ncnn3C2=O)cc1 (centres undefined)	-11.8%	2.24µM*	?	6.5%	7.94µM*	0.564*	JMJD2E inh=2µM*;FDH inh=0.159µM*
O=C(CC1Sc2ncnn2C1=O)Nc1ccc(Cl)cc1 (centres undefined)	-32.9%	2.51µM*	-18.6%	-0.5%	?	?	JMJD2E inh=2µM*;FDH inh=0.251µM*
COc1ccc(S(=O)(=O)N2CCCOC2CNC(=O)C(=O)NCCCN2CCOCC2)cc1 (centres undefined)	6.4%	.	12.7%	7.0%	-4.1%	.
